Screening results: PubChem, several laboratories
Rv3671c protease: inhibits the M. tuberculosis serine protease Rv3671c; inhibition, % at 5.96 µM; P9WHR9; 0.048% of 320,000 active; in the data active = inhibition above about 38%;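 note: extracellular domain of Rv3671c used as enzyme; 0% = enzyme with DMSO and 100% = no enzyme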
FBA Mtb inh: inhibitors of M. tuberculosis fructose-bisphosphate aldolase | purified M. tuberculosis FBA, fluorescence read-out | P9WQA3 | inhibition, % at 1 µM | 2.3% of 360,000 active; in the data active = inhibition above about 27%;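 note: 0% = vehicle and 100% = reference inhibitor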
GDH-TPI inh: inhibits GDH-TPI coupling enzymes, artifact for Mtb FBA screen | GDH-TPI coupled enzyme counterscreen, NADH absorbance | inhibition, % at 4.8 µM | 1.2% of 360,000 active; in the data active = inhibition above about 30%;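 note: 0% = DMSO wells and 100% = wells lacking the enzyme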
RecA intein inh: Mtb RecA intein splicing inhibition; 0.75% of 290,000 active; AID 2221; cell-free RecA intein splicing, fluorescence; inhibition, % (concentration not given with the values); P9WHJ3; in the data active = inhibition above about 30%;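 note: 0% = vehicle wells and 100% = reference inhibitor control wells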
Target sequence (P9WHJ3 whole entry, looked up): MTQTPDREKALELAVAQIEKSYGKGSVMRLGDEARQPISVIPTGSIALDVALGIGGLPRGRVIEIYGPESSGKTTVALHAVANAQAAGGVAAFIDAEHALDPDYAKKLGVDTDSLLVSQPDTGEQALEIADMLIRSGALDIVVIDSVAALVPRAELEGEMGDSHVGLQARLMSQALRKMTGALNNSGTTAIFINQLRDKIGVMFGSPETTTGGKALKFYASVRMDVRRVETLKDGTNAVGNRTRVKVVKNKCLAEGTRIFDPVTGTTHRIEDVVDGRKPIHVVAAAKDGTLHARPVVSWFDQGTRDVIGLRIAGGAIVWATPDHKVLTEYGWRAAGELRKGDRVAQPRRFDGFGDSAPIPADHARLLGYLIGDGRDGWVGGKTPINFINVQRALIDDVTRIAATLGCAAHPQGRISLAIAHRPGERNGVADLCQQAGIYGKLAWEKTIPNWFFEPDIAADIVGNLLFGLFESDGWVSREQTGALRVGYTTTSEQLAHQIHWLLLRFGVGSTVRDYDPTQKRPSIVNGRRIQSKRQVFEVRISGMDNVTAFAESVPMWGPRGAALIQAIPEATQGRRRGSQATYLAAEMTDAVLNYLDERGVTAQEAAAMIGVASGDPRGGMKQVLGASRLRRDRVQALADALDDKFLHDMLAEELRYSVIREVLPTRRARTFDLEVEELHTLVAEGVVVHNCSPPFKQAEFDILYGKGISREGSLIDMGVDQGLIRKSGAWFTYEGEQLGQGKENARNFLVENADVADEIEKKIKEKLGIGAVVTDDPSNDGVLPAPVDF
Mtb bLac sens: beta-lactam sensitization of Mtb H37Rv; M. tuberculosis H37Rv growth with meropenem, percent inhibition; inhibition, % at 25 µM; 0.27% of 330,000 active; call rule not given here;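 note: growth measured after seven days incubation then overnight dye step; 0% = bacteria only wells and 100% = bacteria with antibiotic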
Mtb UGM inh: blocks M. tuberculosis UGM enzyme; inhibition, % at 10 µM; purified UGM, fluorescence polarization probe displacement; P9WIQ1; 0.06% of 320,000 active; in the data active = inhibition above about 10%, passing the limit was not always enough
Active calls of the source: *; i = inactive; . = not tested or not shown; + = active, no number. Compounds with a hit are over-represented: about 4% of the library has one in this group of screens.

SMILES	Rv3671c protease	FBA Mtb inh	GDH-TPI inh	RecA intein inh	Mtb bLac sens	Mtb UGM inh
COc1ccc2nc(NC(=O)CNS(=O)(=O)c3cccs3)sc2c1	-6	3	8	3	4	1
COC(=O)c1cc(NC(=O)CSc2nnc(CN3CCOCC3)n2C)ccc1Cl	-5	-3	-6	-3	-12	-1
CCC1(C)Cc2ccccc2-c2nc(NCCCO)n(-c3ccccc3)c(=O)c21 (stereo not given)	2	+	12	5	15	-1
O=C(Oc1ccc2c3c(c(=O)oc2c1)CCC3)c1ccco1	-6	+	7	.	90	-1
Cc1cccc(CSC(Nc2ccc(F)cc2)=C(C#N)C#N)c1	2	-1	-5	53*	-3	0
CCCNc1oc(-c2cccc3ccccc23)nc1C#N	11	148*	20	.	18	1
COC(=O)CSc1nc(N)c2c3c(sc2n1)C(c1ccccc1)SC(c1ccccc1)C3 (stereo not given)	-14	0	10	36*	78	-1
Cc1ccc(C(=O)NNC(=O)c2nn(-c3ccc(F)cc3)ccc2=O)cc1	1	-5	33*	-2	-9	-2
CCn1cc(-c2cc(C(=O)O)c3ccccc3n2)c(C)n1	-10	130*	8	-3	-1	1
CSc1nnc(-c2cc3c(s2)-c2ccccc2CC3)o1	-6	+	17	-3	94	-2
CCOc1ccc(-n2c(SCC(N)=O)nc3sc4c(c3c2=O)CCN(C)C4)cc1	-1	4	32*	2	-5	3
Cc1cc(C(=O)NN=Cc2ccc(-c3ccc(F)cc3)o2)c(C)o1	10	5	53*	.	3	0
CC[n+]1c(/C=C/N(C)c2ccccc2)oc2ccc(F)cc21	-40	-1	42*	21	-2	1
CCc1nn(CC(=O)N2CCC(C)CC2)c(=O)c2cccn12	2	-1	-5	-1	3	0
COc1ccc(S(=O)(=O)NC(CC(C)C)C(=O)NC(C)c2cccs2)cc1 (stereo not given)	6	-2	5	.	1	-2
CCOC(=O)c1cc2c(=O)n3ccccc3nc2n(Cc2ccco2)c1=NC(=O)c1ccccc1OCC	4	173*	10	-96	7	3
Nc1nc(N)c2nc(-c3ccccc3)c(N)nc2n1	13	.	33*	-49	-7	.
COc1ccc(CCNC(=O)c2cccc(S(=O)(=O)NC(C)c3ccccc3)c2)cc1 (stereo not given)	-10	0	-2	.	-7	-1
Cc1c(CC(=O)NCCCCCC(=O)O)c(=O)oc2c(C)c3oc4c(c3cc12)CCCC4	.	13	8	-2	-1	1
CCC(=O)c1ccccc1OCCN1CCN(Cc2ccccc2)CC1	-8	4	-4	0	-5	0
CSc1ccc(C(=O)c2[nH]c(=O)[nH]c2C)cc1	-4	-5	32*	-4	3	-2
Cc1cc(NC(=O)C(C)SCC(=O)OCC(=O)N(C)c2ccccc2)no1 (stereo not given)	12	0	3	2	-3	3
COc1ccc(CNC(=O)COc2ccc(S(=O)(=O)N3CCOCC3)cc2C)cc1	1	-1	-9	0	-9	2
Cc1cccn2c(=O)c3cc(C#N)c(=NC(=O)c4ccco4)n(Cc4ccco4)c3nc12	5	+	9	-93	2	2
Cc1cccc(Nc2nc(C)cc(C)c2C#N)c1	2	1	9	2	5	0
SMILES	Rv3671c protease	FBA Mtb inh	GDH-TPI inh	RecA intein inh	Mtb bLac sens	Mtb UGM inh
CC(C)c1ccccc1NC(=O)CSc1n[nH]c(=O)n1C1CC1	-15	-1	4	.	-7	-2
O=C(CSc1nc(-c2ccccc2)cc(C(F)(F)F)n1)NCc1ccco1	-1	-2	2	-1	2	0
CCCc1cc(=O)oc2c3c(cc(OCC(=O)N4CCC(C(=O)O)CC4)c12)OC(C)(C)CC3	.	+	20	.	.	.
Cc1ccc(NC(=O)CN(C)C(=O)C2CSC3(C)CCC(=O)N23)cc1 (stereo not given)	.	0	11	.	.	.
CCc1cc(-c2nnn(-c3cc(C(C)C)ccc3C)c2CC)ccc1-c1cn(CCc2c[nH]c3ccccc23)nn1	.	1	19	.	.	.
CC(=O)/C=C1/C(=O)Nc2ccccc21	-3	-1	0	62*	79	-3
Fc1ccc(/C=N/Nc2ncnc3nc[nH]c23)cc1F	-3	-1	42*	-3	-5	-1
CCn1c(SCC(=O)Nc2ccc(C)cc2)nc2nc3c(cc2c1=O)COC(C)(C)C3	4	1	31*	1	0	0
COC(=O)[C@]1(Cc2ccccc2)N[C@H](CN(C)C(=O)c2ccc(F)cc2)[C@@H]2C(=O)N(C)C(=O)[C@@H]21	1	1	2	.	-6	.
Cc1ccc(/C=C2\SC(=O)N(CCC(=O)N3CCN(C)CC3)C2=O)cc1	-12	0	35*	0	-4	1
O=C(N/N=C/c1c(O)n(-c2ccccc2Cl)c(=O)c2ccccc12)C1COc2ccccc2O1 (stereo not given)	16	34*	15	6	6	-1
NC(=O)c1nc(C2CCCCC2)nc2c1[nH]c(=O)n2-c1ccc(F)cc1	-8	6	2	-2	-4	4
Cc1cc(=O)oc2c3c(cc(OCC(=O)NCC(=O)N[C@H](C(=O)O)C(C)C)c12)OC(C)(C)CC3	-4	+	2	-1	-3	1
CCN1CCN(c2ncc(C(=O)Nc3ccccc3C(=O)OC)c3ccccc23)CC1	9	9	31*	2	-8	1
Cc1cc(C)c(S(=O)(=O)NCCCn2ccnc2)cc1C	4	1	7	1	0	-1
NSc1nc(N)c2nc(-c3ccccc3)c(-c3ccccc3)nc2n1	-17	23	6	-14	4	-1
Cc1cc(-c2cc(NC=O)c3ncc(-c4cccc(C(=O)NCCN(C)C)c4)n3c2)cc(C)c1O	.	1	7	.	.	.
COCCNc1oc(-c2ccc(Cl)cc2)nc1C#N	.	+	37*	-1	.	.
O=C(COc1ccc(Br)cc1CNC1CCCC1)Nc1ccccc1	-1	-2	0	1	11	-2
CCC(=O)Nc1cccc(-c2cc3ccccc3oc2=O)c1	-11	1	23	-1	-5	2
O=S(=O)(NCc1ccccc1)NCc1ccc(Cl)cc1Cl	-14	0	-7	-5	-6	0
N#Cc1c(-c2cccnc2)cc(-c2ccccc2)nc1N	3	+	9	-2	3	-3
COc1cc(OC)c(OC)cc1/C=C1\SC(N2CCCCC2)=NC1=O	2	-2	17	-2	7	0
O=[N+]([O-])c1ccc(-c2ccc(/C=N/c3c(-c4ccco4)nc4ccccn34)o2)cc1	3	6	49*	-3	98	1
